Assay outcomes deposited in PubChem by University of Kansas High Throughput Screening Laboratory.
Pf apPOL block = Pf-apPOL DNA polymerase inhibition; Recombinant Pf-apPOL, molecular beacon fluorescence, 1.5 h; inhibition, % at 10 µM; hit rate 0.25% among 210,000
mHTT CaM bind = disrupts binding of mutant huntingtin to calmodulin. P42858. AlphaScreen His-mHTT/GST-CaM binding, luminescence. inhibition, % at 15 µM. hit rate 3.6% among 190,000. AID 1671202
Hits are given with their value; . = inactive; / = not tested or not shown; ! = not active in a repeat. Compounds with a hit are over-represented: about 3.6% of the library has one in this group of screens. Rule as the data show it: active = inhibition above about 50%; inactive = the rest.

SMILES	Pf apPOL block	mHTT CaM bind
c1ccc(-n2ncc3c2-c2[nH]c4ccccc4c2CC3)cc1	.	93
O=C(NCCc1ccccc1)N1CCc2c(nc[nH]c2=O)C1	.	.
Clc1ccccc1C1CC(c2ccco2)=Nc2ccccc2S1 (stereo not drawn)	.	51
Cc1ccc(-c2cc(O)cc3sc(=O)oc23)cc1Cl	.	53
CCCNC(=O)C1CCN(c2nc3ccsc3c(=O)n2Cc2ccc(F)cc2)CC1	.	.
N#CC1=C(N)N(c2ccc(Cl)cc2)C2=C(C(=O)CCC2)C1c1cccc([N+](=O)[O-])c1 (stereo not drawn)	.	.
CC(=O)Nc1ccc(C=Nc2cc(Br)c(O)c(Br)c2)cc1	.	.
CCN1C(=O)NC(=O)/C(=C/c2cn(CCOc3ccc(F)cc3)c3ccccc23)C1=O	.	.
Cc1cc(C)nc(Nc2nc(C(=O)NCCOc3ccc(F)cc3)cs2)n1	.	91.4
CCOc1cc(C(Nc2cc(C)ccn2)c2ccc3cccnc3c2O)ccc1O (stereo not drawn)	.	100
COc1cc(CN2CCN(c3cc(C)ccc3C)CC2)cc(I)c1O	.	85
CC(C)Oc1ccccc1/C=C(\C#N)c1nc2ccccc2[nH]1	.	.
CCN(CC)c1ccc(C2N(c3cc(Cl)ccc3OC)C(=O)C3CCCN32)cc1 (stereo not drawn)	.	75.3
CCCC(=O)NC1CCN(c2ccc(C)c(C)c2)C1=O (stereo not drawn)	.	.
CN(C)C(=O)c1cc2c(s1)CCC(C(=O)Nc1ccccc1F)C2 (stereo not drawn)	.	.
O=C(NCc1cccs1)c1cc(S(=O)(=O)N2CCC3(CC2)OCCO3)ccc1F	.	.
COc1ccc([C@H]2[C@@H]3C=CCC[C@@]3(C)C(=O)N2Cc2ccccc2)cc1Cl	.	52
O=C(C1CC(=O)N(c2ccc(F)c(Cl)c2)C1)N1CCN(c2ccccc2F)CC1 (stereo not drawn)	.	.
O=[N+]([O-])c1ccc(C=Cc2ccc([N+](=O)[O-])o2)cc1	.	/
CC(C)N1CCC2(CC1)N=C(c1ccc3c(c1)OCO3)CC(c1ccccc1O)N2 (stereo not drawn)	.	.
COc1ccc(C(=O)Nc2ccc(OC)c(OC)c2)cc1Cl	.	.
COc1ccc(OC(C)C(=O)NCCc2ccccc2)cc1 (stereo not drawn)	.	.
CCc1ccccc1NC(=O)NCCNc1ccc(Nc2cccc(C)n2)nn1	.	.
COc1cccc(CC(=O)N2CCC(c3cnn(-c4ccc(C)cc4)c3)CC2)c1	.	.
CC(=NNc1c(Cl)cc(Cl)cc1Cl)c1cc(F)ccc1OC(=O)c1ccccc1F	.	/
SMILES	Pf apPOL block	mHTT CaM bind
CC(C)(C)C(=O)NC1CCN(C(=O)c2ccccc2)C1 (stereo not drawn)	.	.
O=C(CSCc1ccccc1)N1CCN(c2ccc(-c3cccs3)nn2)CC1	.	.
N#CC1=C(N)n2c(s/c(=C\c3ccsc3)c2=O)=C(C#N)C1c1ccsc1 (stereo not drawn)	.	70
O=C(CN1CCN(C2c3ccccc3-c3ccccc32)CC1)Nc1ccc2c(c1)OCCO2	.	58
COc1ccc(CNC2CCCC2)cc1Br	.	.
CC1CCN(C(=O)CSc2cn(Cc3ccc(Cl)cc3)c3ccccc23)CC1	.	91.0
Cc1cccc(CNC(=O)c2nn(C)c3c2CN(C(=O)c2ccccc2F)CC3)c1	.	.
COc1ccc(NC(=O)CN2CCC(C(=O)O)CC2)c(OC)c1	.	.
O=C(Nc1cccc(C(F)(F)F)c1)c1cc2ccccc2oc1=O	.	.
O=C(Nc1nnc(-c2ccc(Br)s2)o1)c1cccs1	.	.
Cc1ccc(C2=NNC(C(O)C(O)C(O)C(C)O)S2)cc1 (stereo not drawn)	/	.
CC(C)C[C@@H](CSc1ccccc1)N1CCN(CCc2ccccc2)CCC1=O	.	88.4
COc1cc(OC)c2c(-c3ccccc3)cc(=O)oc2c1C(CCN1CCCCC1)c1ccc2c(c1)OCO2 (stereo not drawn)	.	99
CN(Cc1ccccc1)S(=O)(=O)c1ccc(C(=O)Nc2nc(-c3ccccn3)cs2)cc1	.	.
Cc1ccc(S(=O)(=O)N2CCC(=O)N([C@H](COCc3ccc(C(F)(F)F)cc3)Cc3ccccc3)CC2)cc1	.	.
Cc1cccc(NC(c2ccc(F)cc2)c2ccc3cccnc3c2O)n1 (stereo not drawn)	.	100
CCCCC(=O)NC(c1ccccc1)c1cc(Cl)c2cccnc2c1O (stereo not drawn)	.	.
CCc1ccc(C2N(c3cc(Cl)ccc3OC)C(=O)C3CCCN32)cc1 (stereo not drawn)	.	.
CCc1ccc(C(=O)N2CCCn3nc(-c4cccs4)cc3C2)cc1	.	.
Nc1ccc2nc(-c3ccc(N)c(Cl)c3)[nH]c2c1	.	66
NC(=S)NN=C1c2ccccc2-c2ccccc21	/	55.0
Brc1ccc(OCC2CN3CCOB(OCC3)O2)cc1 (stereo not drawn)	.	.
CCc1ccc(NC(=O)N2CCn3cccc3C2Cc2ccccc2)cc1 (stereo not drawn)	.	.
O=[N+]([O-])c1c(Nc2ccccc2O)ncnc1Nc1ccccc1O	.	69
COc1ccc(N2CCN(C(=O)CSc3cc(-n4cccn4)ncn3)CC2)cc1	.	.
SMILES	Pf apPOL block	mHTT CaM bind
Cc1ccc(C(=O)N2CCC(CCNS(=O)(=O)c3ccccc3)CC2)cc1	.	.
Cc1ccnc(N2CCC(C(=O)NCC3CCN(CCc4ccc(F)cc4)CC3)CC2)n1	.	.
CCCCC(=O)NC(c1ccc(OC)cc1)c1cc(Cl)c2cccnc2c1O (stereo not drawn)	.	.
CCN(C(=O)c1noc2c1CCCC2)c1cccc(Cl)c1	.	.
CN1C(=O)c2cccnc2Sc2cc(NC(=O)Cc3ccccc3Cl)ccc21	.	.
O=C(O)c1ccc(Nc2cc(N3CCOCC3)c3noc4c3c2C(=O)c2ccccc2-4)cc1	.	55.0
NC(=O)N1c2ccccc2C=Cc2ccccc21	.	/
O=C(CN1C(=O)C(c2ccc(F)cc2)=NC12CCCC2)Nc1ccc(Cl)cc1	.	.
O=S(=O)(c1[nH]nc2ccccc12)N1CCCC1	.	.
CC(C)C(=O)N1CCCC(c2ccnc(Nc3cccc(F)c3)n2)C1 (stereo not drawn)	.	.
COc1ccc(C2CC(c3cccc(Br)c3)Nc3nnnn32)cc1 (stereo not drawn)	.	.
CNC(=O)Cc1csc(-c2ccc(C)cc2)n1	.	.
Cc1ccc(C)c(C(=O)N2CCC(c3nc(C(=O)N(C)C)c(C)o3)CC2)c1	.	.
COc1cc(C2CC(=O)Nc3cc(C)c(C)cc32)cc(Br)c1OC (stereo not drawn)	.	98.3
CN(C)c1ccc(CCCNS(=O)(=O)c2ccc(Cl)s2)cc1	.	65
Nc1ccc(Nc2ccccc2)c(Cl)c1	.	.
CN(C)CCNC(=O)C1CCN(Cc2cc3ccccc3n2Cc2cccc(F)c2)CC1	.	100
Cc1cccc(NC(c2cccc(F)c2)c2ccc3cccnc3c2O)n1 (stereo not drawn)	.	99
CC(=O)C(Sc1nc(C)nc2c1c(=O)n(C)c(=O)n2C)C(C)=O	.	.
N#Cc1cc(Br)ccc1N=C1CCCN1Cc1ccccc1	.	.
CN(C)C=C1C(=O)c2ccccc2N(C)S1(=O)=O	.	/
COc1cccc(C=C2Oc3c(ccc4c3CN(c3ccc5c(c3)OCCO5)CO4)C2=O)c1OC	.	77
COc1ccc(C2CC(c3cccc(C)c3)=NN2C(=O)CN2CCOCC2)cc1 (stereo not drawn)	.	66
